According to PubChem BioAssay AID1347420 (Sanford-Burnham Center for Chemical Genomics, 2020):
The campaign covered roughly 1,300 compounds. About 980 (75%) were called active. Not shown: some 4% with an inconclusive outcome. This is one part of the list. A number with no mark means an inactive call.

Target: Sulfhydryl oxidase 1 (Homo sapiens) (UniProt O00391)
Assay: inhibition of human sulfhydryl oxidase QSOX1 – biochemical, HyperBlu H2O2 luminescence, HTS, primary screen (AID 1347420); also: values above 100% were filed as inconclusive
Conditions: recombinant QSOX1, HyperBlu H2O2 luminescence, at 12.5 µM, stronger effect = higher value; active = any value above zero unless noted

Sulfhydryl oxidase 1 (Homo sapiens), sequence (O00391 whole entry, looked up): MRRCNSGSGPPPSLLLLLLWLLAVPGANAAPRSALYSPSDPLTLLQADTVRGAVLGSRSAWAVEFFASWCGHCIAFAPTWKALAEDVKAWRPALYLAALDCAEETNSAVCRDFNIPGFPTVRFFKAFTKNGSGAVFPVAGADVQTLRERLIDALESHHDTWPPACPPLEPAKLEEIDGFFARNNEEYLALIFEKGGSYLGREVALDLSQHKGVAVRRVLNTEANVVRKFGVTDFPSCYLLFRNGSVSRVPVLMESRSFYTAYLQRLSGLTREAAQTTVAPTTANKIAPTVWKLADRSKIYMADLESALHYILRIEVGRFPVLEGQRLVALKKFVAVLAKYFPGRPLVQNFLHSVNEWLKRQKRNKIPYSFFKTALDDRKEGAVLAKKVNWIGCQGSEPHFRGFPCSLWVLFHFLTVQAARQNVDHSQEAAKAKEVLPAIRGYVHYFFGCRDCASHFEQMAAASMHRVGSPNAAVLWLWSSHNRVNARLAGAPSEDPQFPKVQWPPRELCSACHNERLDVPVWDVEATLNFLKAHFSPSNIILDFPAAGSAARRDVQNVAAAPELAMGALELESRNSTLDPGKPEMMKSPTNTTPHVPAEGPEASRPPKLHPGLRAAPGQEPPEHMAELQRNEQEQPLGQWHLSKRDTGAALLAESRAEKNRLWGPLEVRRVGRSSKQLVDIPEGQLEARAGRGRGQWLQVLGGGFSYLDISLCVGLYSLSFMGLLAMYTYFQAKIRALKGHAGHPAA

Row | SMILES | inhibition
1 | CN1CCc2cccc(Cl)c2CC1 | 1.7% (active)
2 | CCn1cnc2c(Nc3cccc(Cl)c3)nc(N[C@@H]3CCCC[C@@H]3N)nc21 | 10.8% (active)
3 | O=C(O)[C@@H]1CCN1 | 18.9% (active)
4 | CC(=O)[C@H]1CC[C@H]2[C@@H]3CC[C@H]4C[C@](C)(O)CC[C@]4(C)[C@H]3CC[C@]12C | 11.6% [setting not given] (active)
5 | Clc1cc(I)cc(Cl)c1NC1=NCCN1 | 3.8% (active)
6 | Cc1[nH]c2ccc(O)cc2c1CCN | 79.3% [setting not given] (active)
7 | CN(N=O)c1ccc(O)c(O)c1 | 9% (active)
8 | NC(C(=O)O)c1cc(=O)[nH]o1 (centres undefined) | 4.7% (active)
9 | O=C(N[C@H]1CN2CCC1CC2)c1ccc(Cl)cc1 | 8.6% (active)
10 | NCCCP(=O)(O)O | -9.2%
11 | Clc1cnc(Oc2ccc(Oc3ncc(Cl)cc3Cl)cc2)c(Cl)c1 | 10.6% [setting not given] (active)
12 | NCC(O)c1cc(O)c(O)cc1F (centres undefined) | 72.8% (active)
13 | C=CCN1CC[C@]23c4c5ccc(O)c4O[C@H]2/C(=N/NC(=O)c2ccccc2)CC[C@@]3(O)[C@H]1C5 | 24.9% [setting not given] (active)
14 | OC1CCCCC1N1CCC(c2ccccc2)CC1 (centres undefined) | 6.2% [setting not given] (active)
15 | CC(=O)[C@H]1CCC2C3CC[C@H]4C[C@H](O)CC[C@]4(C)C3CC[C@@]21C (some centres undefined) | 4.6% [setting not given] (active)
16 | O=C(O)c1nn(Cc2ccc(Cl)cc2Cl)c2ccccc12 | -13% [setting not given]
17 | CN(C(=O)Cc1ccc(Cl)c(Cl)c1)C(CN1CCCC1)c1cccc(OCC(=O)O)c1 (centres undefined) | -2.6%
18 | CC[C@@H](C(N)=O)N1CCCC1=O | 12.2% [setting not given] (active)
19 | NCCc1c[nH]c2ccc(C(N)=O)cc12 | 26.8% (active)
20 | C#CCOC(=O)C1=CCCN(C)C1 | 17.9% (active)

Row | SMILES | inhibition
21 | C[C@@H]1O[C@@H](O[C@H]2C[C@@H](O)[C@]3(CO)[C@H]4[C@H](O)C[C@]5(C)[C@@H](C6=CC(=O)OC6)CC[C@]5(O)[C@@H]4CC[C@]3(O)C2)[C@H](O)[C@H](O)[C@H]1O | 2.5% [setting not given] (active)
22 | O=c1[nH]oc2c1CCNC2 | 8.4% (active)
23 | c1ccc2sc(C3(N4CCCCC4)CCCCC3)cc2c1 | -3%
24 | CNCCc1ccc(O)c(O)c1 | 50.2% (active)
25 | CCN(CCCl)Cc1ccccc1Br | 18% (active)
26 | C[C@@H]1O[C@@H](O[C@H]2C[C@@H](O)[C@]3(CO)[C@@H]4C(CC[C@]3(O)C2)[C@@]2(O)CC[C@H](C3COC(=O)C3)[C@@]2(C)C[C@H]4O)[C@H](O)[C@H](O)[C@H]1O (some centres undefined) | 24.8% (active)
27 | NC(N)=NOCC[C@H](N)C(=O)O | -0.8% [setting not given]
28 | CCCN(CCC)C1Cc2cc(OC)c(OC)cc2C1 | 3.2% (active)
29 | N[C@@]1(C(=O)O)CC[C@@H](C(=O)O)C1 | 12.2% (active)
30 | CC(C)NC(C)Cc1ccc(I)cc1 (centres undefined) | 19.1% [setting not given] (active)
31 | CN1C(=O)CCS(=O)(=O)C1c1ccc(Cl)cc1 (centres undefined) | 18.9% (active)
32 | NNC(N)=O | 13% (active)
33 | CC(C)Oc1cccnc1N(C)C1CCN(Cc2ccccc2)CC1 | 7% (active)
34 | COc1ccc(C(CN(C)C)C2(O)CCCCC2)cc1 (centres undefined) | 7.4% (active)
35 | Cc1ncc(CNC(=O)N(CCCl)N=O)c(N)n1 | 13.2% (active)
36 | CCCN(CCC)[C@H]1CCc2c(F)ccc(O)c2C1 | 17.9% (active)
37 | CCCn1c(=O)c2[nH]c(C3CCCC3)nc2n(CCCOC(=O)c2ccc(S(=O)(=O)F)cc2)c1=O | 10.4% (active)
38 | O=C1CC[C@@]2(O)C3Cc4ccc(O)c5c4C2(CCN3CC2CC2)[C@H]1O5 (some centres undefined) | 16.8% [setting not given] (active)
39 | NC(N)=NOCCC(N)C(=O)O (centres undefined) | 8.2% (active)
40 | CC[C@@H](CO)NC(=O)[C@@H]1C=C2c3cccc4[nH]cc(c34)C[C@H]2N(C)C1 | 24.7% [setting not given] (active)

Row | SMILES | inhibition
41 | CC(C)N(CCC(C(N)=O)(c1ccccc1)c1ccccn1)C(C)C (centres undefined) | 39.4% [setting not given] (active)
42 | NC(=O)CI | -4.6%
43 | CCNC(=O)[C@H]1O[C@@H](n2cnc3c(N)ncnc32)C(O)[C@H]1O (some centres undefined) | 1.2% (active)
44 | C=CCN(C1=NCCN1)c1c(Cl)cccc1Cl | 9.6% (active)
45 | NC1CC1c1ccccc1 (centres undefined) | 14.9% (active)
46 | CC(C)(C)NCC(O)c1ccccc1Cl (centres undefined) | 6.8% (active)
47 | C[C@]12CCC3C(CC[C@H]4C[C@H](O)CC[C@]34C)C1CC[C@@H]2C(=O)CO (some centres undefined) | 5.6% (active)
48 | COc1ccccc1N1CCNCC1 | -0.1% [setting not given]
49 | NCCc1c[nH]c2ccc(O)cc12 | 80.8% (active)
50 | O=[N+]([O-])c1ccc2nc(N3CCNCC3)ccc2c1 | 15.5% (active)
51 | CNc1ccc2oc(C[C@H]3O[C@@]4(CC[C@H]3C)O[C@H]([C@H](C)C(=O)c3ccc[nH]3)[C@H](C)C[C@H]4C)nc2c1C(=O)O | 30.5% [setting not given] (active)
52 | NC(N)=Nc1ccc2[nH]c3c(c2c1)C[C@@]1(O)[C@H]2Cc4ccc(O)c5c4[C@@]1(CCN2CC1CC1)[C@H]3O5 | 18.5% [setting not given] (active)
53 | Cc1cccc(C)c1NC1=NCCCS1 | 12.9% [setting not given] (active)
54 | O=C(CCCN1CCC2(CC1)C(=O)NCN2c1ccccc1)c1ccc(F)cc1 | 7.6% [setting not given] (active)
55 | CCCN1CCC[C@@H]2Cc3[nH]ncc3C[C@H]21 | 5.1% (active)
56 | O=c1[nH]c2ccccc2n1C1CCN(CCCC(c2ccc(F)cc2)c2ccc(F)cc2)CC1 | -0.3% [setting not given]
57 | Oc1ccc2c3c1O[C@H]1c4[nH]c5c(c4C[C@@]4(O)[C@@H](C2)N(CC2CC2)CC[C@]314)C[C@@]1(O)[C@H]2Cc3ccc(O)c4c3[C@@]1(CCN2CC1CC1)[C@H]5O4 | 25.2% (active)
58 | CN1C2CCC1CC(OC(c1ccccc1)c1ccccc1N)C2 (centres undefined) | 14.6% (active)
59 | CC(O)(CS(=O)(=O)c1ccc(F)cc1)C(=O)Nc1ccc(C#N)c(C(F)(F)F)c1 (centres undefined) | 13.7% [setting not given] (active)
